High-throughput results: PubChem BioAssay, National Center for Advancing Translational Sciences (NCATS)
JMJD2A Tudor: qHTS Assay for Inhibitors of JMJD2A-Tudor Domain; Lysine-specific demethylase 4A (Homo sapiens), O75164; AlphaScreen JMJD2A-Tudor / H3K4me3 peptide binding; Potency, µM (series often up to 114 µM), for inactives: at the highest dose activity change, negative = inhibition, actives largely listed as inhibitors; 390,000 tested, 4.4% active; AID 504339, 2011; also: % is scaled to controls: 0 for no effect and ±100 for the full control effect; nearly all actives have a fitted effect of over 50% in size
G9a block: qHTS Assay for Inhibitors of Histone Lysine Methyltransferase G9a; Histone-lysine N-methyltransferase EHMT2 (Homo sapiens), Q96KQ7; G9a H3K9 monomethylation, AlphaScreen, 2 h; Potency, µM (top dose mostly 102 µM), for the others: at the top dose activity, negative = inhibition, most hits filed as inhibitors; 350,000 tested, 8.8% active; AID 504332, 2011; also: % is scaled to controls: 0 for no effect and ±100 for the full control effect; nearly all actives have a fitted effect of over 75% in size
Target sequence (Q96KQ7 913-1193 limits assumed): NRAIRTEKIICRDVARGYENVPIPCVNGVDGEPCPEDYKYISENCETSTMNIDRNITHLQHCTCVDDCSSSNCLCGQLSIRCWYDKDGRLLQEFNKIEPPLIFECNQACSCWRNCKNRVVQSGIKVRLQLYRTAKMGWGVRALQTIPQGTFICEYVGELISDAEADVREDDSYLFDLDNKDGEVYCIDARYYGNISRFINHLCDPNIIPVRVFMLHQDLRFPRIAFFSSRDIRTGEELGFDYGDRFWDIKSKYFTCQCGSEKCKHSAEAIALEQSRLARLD
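Methyltransferase reactions run at room temperature for 2 h (20 nM enzyme, 500 nM biotin-H3K9 peptide, 20 uM SAM) after a 15 min compound preincubation; product detected by AlphaScreen beads and anti-H3K9me1 antibody.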
ALOX12 inh: Primary qHTS assay for inhibitors of human arachidonate 12S-lipoxygenase (ALOX12): Round 2 | purified 12hLO, xylenol orange hydroperoxide absorbance | Potency, µM (series often up to 108 µM), for inactives: at the top dose activity change, negative = inhibition, hits mostly inhibitors | 580,000 tested, 1.1% active; also: % is scaled to controls: 0 for no effect and ±100 for the full control effect
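Purified human 12hLO (150 nM final) in 25 mM Hepes, 0.01% Triton X-100, pH 7.0 was preincubated 15 min at room temperature with compound. Then 40 uM arachidonic acid was added, 30 min. Hydroperoxide was read by Fe-XO absorbance ratio 573/405 nm.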
BAZ2B block: qHTS Assay for Inhibitors of BAZ2B; Bromodomain adjacent to zinc finger domain protein 2B (Homo sapiens), Q9UIF8; AlphaScreen BAZ2B-H3K14Ac peptide displacement; Potency, µM (series often up to 114 µM), inactives show at the top dose activity change, negative = inhibition, most hits filed as inhibitors; 360,000 tested, 4.4% active; also: % is scaled to controls: 0 for no effect and ±100 for the full control effect; nearly all actives have a fitted effect of over 60% in size
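AlphaScreen luminescence quantifies BAZ2B engagement of H3K14Ac peptide; the protein and biotinylated peptide are both at 50 nM final, buffer PBS pH 7.4 with 0.01% Tween-20, all steps at room temperature.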
Sfp inh: qHTS Assay for Inhibitors of Bacillus subtilis Sfp phosphopantetheinyl transferase (PPTase); 4'-phosphopantetheinyl transferase ffp (Bacillus subtilis), Q9F4F7; Potency, µM, inactives show largest response in the series, negative = inhibition, actives largely listed as inhibitors; 310,000 tested, 3.5% active; Biochemical Sfp PPTase activity, qHTS;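 also: the enzyme is Sfp with the accession as filed and its product quenches rhodamine fluorescence; 0% = enzyme reaction without inhibitor and -100% = no enzyme wells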
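Buffer: 50 mM Hepes-Na pH 7.6, 10 mM MgCl2, 0.01% Nonidet P-40, 0.01% BSA. Enzyme 15 nM, pre-exposed to compound 15 min; substrates then added and fluorescence change tracked over 30 min.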
HP1b chromo inh: HTS for Inhibitors of HP1-beta Chromodomain Interactions with Methylated Histone Tails | AlphaScreen HP1-beta / biotin-H3K9me3 peptide binding | 390,000 tested, 0.56% active | AID 540317, 2011 | Potency, µM (series often up to 114 µM), for the others: top-dose activity change, negative = inhibition, most hits filed as inhibitors; also: nearly all actives have a fitted effect of over 70% in size
Target sequence (P83916 whole entry, looked up): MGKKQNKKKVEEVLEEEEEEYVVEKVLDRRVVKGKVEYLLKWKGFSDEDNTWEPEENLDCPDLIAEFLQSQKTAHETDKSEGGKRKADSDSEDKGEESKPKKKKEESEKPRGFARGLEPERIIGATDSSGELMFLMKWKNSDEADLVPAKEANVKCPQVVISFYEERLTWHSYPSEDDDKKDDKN
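HP1-beta protein (50 nM final) preincubated 30 min at room temperature with biotinylated H3(1-18)K9me3 peptide (50 nM) in PBS pH 7.4, 0.01% Tween-20, then compound added for 30 min. AlphaScreen streptavidin donor/nickel chelate acceptor beads (10 ug/mL final), 30 min dark, luminescence read.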
Starred values were filed as active, the others as inactive; [ ] = remark or other dose. An excerpt weighted towards active compounds, which were near 8.7% of everything screened. Calls follow the shape of the dose curve; as a rule, active = well fitted curve in the direction sought with a large enough effect; inconclusive = small, poorly fitted or top-dose-only effect, or another doubt; inactive = no such curve, though single readings can be large; an effect the other way counts as inactive or inconclusive. Potency is read from the fitted curve at half-maximal effect.

What do the screens show for `Fc1ccc(C2CC(c3ccco3)=NN2c2ccccc2)cc1` (configuration not stated)?
JMJD2A Tudor: 194%; ALOX12 inh: inconclusive; BAZ2B block: 147%; Sfp inh: 8%; HP1b chromo inh: 379%

What do the screens show for `O=C(CC1CCCC1)NCCC1CCN(C(=O)NC2CCCCC2)CC1`?
ALOX12 inh: -1%

Results for COc1ccc(CN2C[C@@H]3C(=O)N(CCCN4CCCC4=O)C(=O)[C@@H]3C2)cc1OC ?
ALOX12 inh: 78%

What do the screens show for `CCc1cccc(NC(=S)Nc2cccc3ccccc23)c1`?
JMJD2A Tudor: -15%; G9a block: -60%; ALOX12 inh: 45µM*; BAZ2B block: -36%; Sfp inh: -10%; HP1b chromo inh: -9%

Results for C=CCc1ccccc1OCC(O)CNC (configuration not stated) ?
JMJD2A Tudor: -14%; G9a block: 50µM*; ALOX12 inh: 0%; BAZ2B block: 1%; Sfp inh: 22%; HP1b chromo inh: 29%

What do the screens show for `N#CC1=C(SCC(=O)NCc2ccccc2)NC(=O)CC1c1ccco1` (configuration not stated)?
JMJD2A Tudor: -27%[11.4 µM]; G9a block: inconclusive; ALOX12 inh: -2%; BAZ2B block: -3%; Sfp inh: -6%; HP1b chromo inh: inconclusive

Results for N#Cc1ccc(NC(=O)CNc2cc(S(=O)(=O)N3CCOCC3)ccc2NCC2CCCO2)cc1 (configuration not stated) ?
JMJD2A Tudor: -18%; G9a block: 40µM*; ALOX12 inh: 16%; BAZ2B block: -15%; Sfp inh: -7%; HP1b chromo inh: 31%

How did OCC1(CN2CCCC2)CCN(Cc2ccc(Cl)c(F)c2)CC1 do in these assays?
ALOX12 inh: 32%

What do the screens show for `CCOc1ccc(C(=S)N2CCOCC2)cc1OC`?
JMJD2A Tudor: -8%; G9a block: inconclusive; ALOX12 inh: 30%; BAZ2B block: -3%; Sfp inh: -13%; HP1b chromo inh: -15%

What do the screens show for `NC(=O)C1CCN(C2=C(NS(=O)(=O)c3ccc(Cl)cc3)C(=O)c3ccccc3C2=O)CC1`?
JMJD2A Tudor: inconclusive; G9a block: 25µM*; ALOX12 inh: -30%; BAZ2B block: 35µM*; Sfp inh: -15%; HP1b chromo inh: -20%

Results for O=C(NC1C[C@H]2CC[C@@H](C1)N2C(=O)CC1CCCC1)c1ccncc1 (some centres not stated) ?
ALOX12 inh: 13%

How did O=C(CN1CCCC1)Nc1nc(-c2ccc3c(c2)CCN3C(=O)c2ccccc2F)cs1 do in these assays?
JMJD2A Tudor: inconclusive; G9a block: inconclusive; BAZ2B block: -28%; Sfp inh: -5%; HP1b chromo inh: -6%

Results for CCCCCCCCC1=NCCc2c1[nH]c1ccccc21 ?
JMJD2A Tudor: 22µM*; G9a block: 45µM*; ALOX12 inh: -32%; BAZ2B block: inconclusive; Sfp inh: 56µM*; HP1b chromo inh: 22%

How did CC(N(C)CC(=O)NC(C)(C#N)C1CC1)C(C)(C)C (configuration not stated) do in these assays?
ALOX12 inh: 16%

What do the screens show for `CC[C@H]1CN(C(=O)C2CC2)CC[C@H]1CC(=O)NCc1ccccc1`?
ALOX12 inh: 9%[176 µM]

Results for Cc1ccc(C(=O)O)cc1Nc1nc2ccccc2n2nnnc12 ?
JMJD2A Tudor: 32µM*; G9a block: 5%[59 µM]; ALOX12 inh: inconclusive; BAZ2B block: inconclusive; HP1b chromo inh: 1%
